# Cycloheximide cs – Cycloheximide Counterscreen for Small Molecule Inhibitors of Shiga Toxin; actives 12% (n = 300,000); max response, %; cell reporter, cycloheximide protein synthesis inhibition counterscreen; in the data active = max response mostly above about 13%, no sharp cut-off; inactive = mostly below about 14%; also: read at 38.3 µM for the half of the compounds with a filed dose; 0% is about no effect
# LmPK inhibitor – qHTS Assay for Inhibitors of Leishmania Mexicana Pyruvate Kinase (LmPK); Q27686; actives 0.37% (n = 290,000); Potency, µM (series often up to 57.5 µM), for inactives: at the highest dose activity change, negative = inhibition, most hits filed as inhibitors; purified LmPK, Kinase-Glo ATP luminescence, 1 h; also: potency is read from the fitted curve at half-maximal effect; % is scaled to controls: 0 for no effect and ±100 for the full control effect
#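 ATP generated from ADP (0.1 mM) and PEP (0.5 mM) by 0.1 nM LmPK over 1 h at room temperature (pH 7.2 imidazole buffer) was detected by coupled luciferase luminescence. Values were normalized to uninhibited and no-enzyme wells.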
# NS1 function inh – qHTS Assay for Inhibitors of Influenza NS1 Protein Function; actives 0.4% (n = 270,000); AID 2326, 2010; Potency, µM (titrated, usually from 46.1 µM), without a hit: at the highest dose activity, positive = more growth; calls by dose curve; also: potency is read from the fitted curve at half-maximal effect; actives are rising curves; nearly all actives have a fitted effect of over 50% in size
#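 In this qHTS, NS1 from influenza A is expressed in budding yeast, where it slows growth. Cells are switched from glucose to 2% galactose medium (pH 6.0, -URA), treated with compound, and growth recovery is read at OD600.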
# FBPA Giardia inh – qHTS Assay for Inhibitors of Fructose-1,6-bisphosphate Aldolase from Giardia Lamblia; Potency, µM (titrated, usually from 59.6 µM), for the others: at the highest dose activity, negative = inhibition, hits mostly inhibitors; purified Giardia FBPA; actives 0.71% (n = 290,000); also: potency is read from the fitted curve at half-maximal effect; % is scaled to controls: 0 for no effect and ±100 for the full control effect; nearly all actives have a fitted effect of over 55% in size
# Target sequence (A8B2U2 whole entry, looked up): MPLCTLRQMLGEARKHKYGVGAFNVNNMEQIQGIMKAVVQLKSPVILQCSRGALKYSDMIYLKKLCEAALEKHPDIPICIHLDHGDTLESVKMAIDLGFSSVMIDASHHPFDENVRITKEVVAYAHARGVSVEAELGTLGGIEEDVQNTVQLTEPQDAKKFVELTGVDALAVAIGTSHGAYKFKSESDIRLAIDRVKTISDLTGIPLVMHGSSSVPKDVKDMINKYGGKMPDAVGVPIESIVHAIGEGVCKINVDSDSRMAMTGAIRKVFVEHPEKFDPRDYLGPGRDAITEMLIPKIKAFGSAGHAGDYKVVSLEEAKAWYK
#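 40 nM FBPA preincubated 10 min at RT with compound (up to 57.5 uM final), then substrate plus GAPDH/TPI/NAD/arsenate coupling and diaphorase/resazurin added. Fluorescence read after 20 min at RT, 525/598 nm.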
# Shiga inhibitor – A qHTS for Small Molecule Inhibitors of Shiga Toxin; Vero cells, Shiga toxin protein synthesis inhibition reporter; actives 9.2% (n = 290,000); inhibition, % at 38.7 µM; in the data active = inhibition mostly above about 28%, no sharp cut-off; inactive = mostly below about 43%; also: 0% is about no effect
# * = called active by the depositor; ? = inconclusive; / = no result shown; + = active, no number. Rows were chosen to be rich in hits. Some 14% of all compounds tested hit in one or more screens of this group. Unless noted, calls follow the shape of the dose curve; as a rule, active = well fitted curve in the direction sought with a large enough effect; inconclusive = small, poorly fitted or top-dose-only effect, or another doubt; inactive = no such curve, though single readings can be large; an effect the other way counts as inactive or inconclusive.
SMILES,Cycloheximide cs,LmPK inhibitor,NS1 function inh,FBPA Giardia inh,Shiga inhibitor
CC12CCC(/C(=N/O)C1=O)C2(C)C (stereo unspecified),6.4,/,/,-2.3%,-5.6
O=C(CN1CCN(c2ccc(Cl)cc2)CC1)Nc1cccc(F)c1,-3.3,9.1%,-35.7%,-1.5%,-17.8
CC1(C)Cc2nc3sc4c(SCC(=O)O)ncnc4c3cc2CO1,2.0,-17.6%,-5.8%,7.3%,-7.2
O=C(NNC(=O)c1csc(-c2cccnc2)n1)c1ccccc1,30.2*,-0.5%,-3.9%,?,18.2
CCOC(=O)c1ccc(NC(=O)CSc2nccn2C)cc1,38.9*,-6.9%,-13.1%,-4.1%,60.8
Cc1nc(NC(=O)CN2CCC(O)(c3ccc(F)cc3)CC2)sc1C,16.7*,-4.3%,?,-2.7%,46.9*
COc1ccc(CC(=O)Nc2c(C(=O)N3CCN(c4ccccc4OC)CC3)oc3ccccc23)cc1OC,-2.4,-5.6%,-30.1%,/,-12.6
Cc1ccc(NC(=O)CCn2c(=S)oc3ccccc32)cc1,-2.9,3.4%,/,0.9%,-9.6
Cc1ccnc(N2C(=O)c3ccccc3C2Nc2ccccc2Cl)c1 (stereo unspecified),9.3,3.3%,-122.9%,0.7%,28.7*
CS(=O)(=O)Nc1ccc(C(=O)NCCSCc2ccccc2)cc1,-0.6,-1.4%,5.9%,-1.3%,-8.4
Cc1ccc(-c2nnc(-c3cccnc3)o2)cc1,36.2*,-3.5%,-13.7%,8.3%,81.2*
O=C(NCCN1CCOCC1)c1cccs1,-2.0,2.9%,-4.0%,15.3%,-15.9
O=C(Nc1nc(-c2cccc3ccccc23)cs1)c1ccc2c(c1)S(=O)(=O)c1ccccc1C2=O,21.4*,-2.4%,1.4%,2.2%,61.9*
COC(=O)c1ccc2c(C)c(C(C)(C)O)[nH]c2c1,14.5*,-4.6%,-22.1%,-2.6%,36.7
C[C@@H]1CCCC(CC(=O)O)(CC(=O)O)C1,/,/,0.7%,/,/
COCCn1c(-c2ccc(-c3ccc([N+](=O)[O-])cc3Br)o2)nc2c1c(=O)[nH]c(=O)n2CC(C)C,-2.3,0.8%,/,-8.7%,17.1
Cc1cc(C)n(C(=O)c2cc(F)c(F)cc2C)n1,25.1*,2.0%,2.6%,3.9%,70.0*
C(=C\c1cc(/C=C/c2ccccc2)ncn1)/c1ccccc1,70.8*,1.8%,-4.9%,8.4%,82.2*
CCN(/N=C/c1ccc(Cl)cc1)c1cc(=O)n(C)c(=O)[nH]1,34.1*,0.5%,0.7%,?,+
CC(=O)Nc1ccc(OC(=O)c2cccs2)cc1,33.6*,3.1%,-5.0%,-0.7%,70.9*
CC1CCc2[nH]c3ccc(C(=O)Nc4ccc(C(=O)N(C)C)cc4)cc3c2C1 (stereo unspecified),7.1,-8.1%,10.0%,/,-16.1
CSc1cccc(CNC(=O)C2CCC(=O)N(CC3CCCCC3)C2)c1 (stereo unspecified),8.2,-6.3%,5.5%,/,-26.2
O=C(Nc1ccccc1)C1=C[C@@H](c2ccc(Br)cc2)C[C@@H](OCc2ccc(CO)cc2)O1,45.8*,9.6%,8.4%,-10.3%,85.9*
Cc1cccc(NN=C2c3ccccc3-c3ccccc32)c1,16.2,-0.6%,1.8%,-9.2%,17.3
CCOC(=O)N1CCN(c2nc(-c3ccc(F)cc3)cs2)CC1,22.5*,1.9%,-12.4%,1.2%,48.2*
c1ccc(NC2=NCCS2)cc1,-0.5,7.1%,5.6%,1.2%,28.3
COc1cc(C)cc2c(-c3c(O)cc(O)c4c3C[C@H](C)N[C@@H]4C)cc(-c3cc(-c4c(O)cc(O)c5c4C[C@H](C)N[C@@H]5C)c4cc(C)cc(OC)c4c3O)c(O)c12,/,/,7.94µM*,/,/
CCN1CCN(Cc2ccccc2NC(=O)Nc2ccc(C)cc2)CC1,23.9*,-5.2%,1.8%,4.0%,36.1*
Cn1c(NC(=O)CCC2CCCCC2)cc(=O)n(C)c1=O,71.3*,7.6%,-53.9%,2.6%,113.2*
Cc1ccc(NCCC(=O)c2cccs2)cc1C,49.0*,-0.8%,0.5%,0.8%,57.6*
